Hits are enriched below; roughly 0.92% of the tested compounds scored in any of these assays.
GALK inhibitor – qHTS Assay for Inhibitors of Human Galactokinase (GALK). P51570. Purified GALK, Kinase-Glo residual ATP luminescence. Potency, µM (series often up to 57.5 µM), actives largely listed as inhibitors. 270,000 compounds, 0.007% hits
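Quantitative HTS: GALK 5 nM, ATP 35 uM, galactose 100 uM, 1 h room temperature, then luciferase-based ATP detection.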
PKM2 act – qHTS Assay for Activators of Human Muscle isoform 2 Pyruvate Kinase | Pyruvate kinase PKM (Homo sapiens), P14618 | purified PKM2, Kinase-Glo ATP luminescence, activation; response scale: 0% is enzyme alone, no compound | Potency, µM (top dose mostly 57.5 µM), most hits filed as activators | 260,000 compounds, 0.34% hits; also: nearly all actives have a fitted effect of over 55% in size
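Purified hPK-M2 (>95%) run at intermediate activity with 0.1 mM ADP and 0.5 mM PEP in 50 mM imidazole pH 7.2, KCl, MgCl2; 1 h room temperature. ATP formed read by Kinase-Glo luminescence; normalized to uninhibited and no-enzyme controls.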
miR-21 act – qHTS Assay for Modulators of miRNAs and/orActivators of miR-21; HeLa miR-21 FLuc reporter, luciferase, 48 h; Potency, µM (highest dose often 38.3 µM), most hits filed as activators; 340,000 tested, under 10 active;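 also: miR-21 action dims this reporter so a rising signal means less miR-21 action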
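Using DMEM plus 10% FBS, HeLa miR-21-FLuc cells are incubated with test compounds (final up to about 40uM) for 48 hours; firefly luciferase signal is then imaged following reagent-mediated lysis.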
RXFP1 ag – qHTS Assay for Agonists of the Relaxin Receptor RXFP1. Relaxin receptor 1 (Homo sapiens), Q9HBX9. HEK293T-RXFP1 cAMP TR-FRET, 30 min; response scale: percent of porcine relaxin response, buffer zero. Potency, µM (top dose mostly 57.5 µM), actives largely listed as activators. 370,000 compounds, 0.3% hits; also: nearly all actives have a fitted effect of over 60% in size
Target sequence (Q9HBX9 whole entry, looked up): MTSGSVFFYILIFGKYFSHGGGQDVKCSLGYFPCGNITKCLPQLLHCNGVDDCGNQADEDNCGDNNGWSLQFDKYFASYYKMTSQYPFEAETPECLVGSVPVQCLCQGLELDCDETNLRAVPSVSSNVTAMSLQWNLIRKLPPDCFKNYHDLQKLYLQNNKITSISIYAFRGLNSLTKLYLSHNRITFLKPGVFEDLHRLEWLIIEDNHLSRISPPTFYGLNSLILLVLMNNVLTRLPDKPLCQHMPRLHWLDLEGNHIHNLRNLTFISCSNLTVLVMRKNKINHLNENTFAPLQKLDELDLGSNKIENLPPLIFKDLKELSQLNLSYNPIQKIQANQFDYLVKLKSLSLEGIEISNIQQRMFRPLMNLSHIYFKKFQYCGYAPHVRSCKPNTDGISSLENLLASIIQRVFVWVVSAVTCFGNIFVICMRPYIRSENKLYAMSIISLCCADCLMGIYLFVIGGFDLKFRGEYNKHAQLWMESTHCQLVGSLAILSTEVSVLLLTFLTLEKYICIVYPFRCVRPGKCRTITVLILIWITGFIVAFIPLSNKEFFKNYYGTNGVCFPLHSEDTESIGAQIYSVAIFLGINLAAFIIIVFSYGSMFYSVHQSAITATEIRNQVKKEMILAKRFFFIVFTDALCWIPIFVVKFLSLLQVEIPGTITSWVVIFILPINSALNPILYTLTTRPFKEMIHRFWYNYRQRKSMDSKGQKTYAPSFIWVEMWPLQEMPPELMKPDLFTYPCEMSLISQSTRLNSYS
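HEK293T cells stably expressing RXFP1 were pretreated with the PDE4 inhibitor Ro 20174, exposed to compounds for 30 min at 37C, lysed, and cAMP was read by TR-FRET. Data normalized to buffer (basal) and 29 nM porcine relaxin (100%).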
KinaseGlo FLuc – Counterscreen for Luciferase (Kinase-Glo TM) Inhibition; Luciferin 4-monooxygenase (Photuris pensylvanica), Q27757; Kinase-Glo luciferase, ATP luminescence, 8 min; Potency, µM (highest dose often 38.3 µM), usual class: inhibitors; 200,000 compounds, 0.28% hits; AID 1379, 2008; also: nearly all actives have a fitted effect of over 60% in size
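Inhibition of Kinase-Glo luciferase light generation was assessed at 10 uM ATP in pH 7.2 imidazole buffer, with luminescence measured after eight minutes at ambient temperature.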
RXFP1 antagonist – qHTS Assay for Antagonists of the Relaxin Receptor RXFP1. AID 1259400, 2018. HEK293-RXFP1, relaxin-stimulated cAMP HTRF, 30 min; hits give low values. 350,000 compounds, 0.59% hits. Relaxin receptor 1 (Homo sapiens), Q9HBX9. activity change, negative = inhibition, % at 57.5 µM;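 active = activity change of -60% or lower, but not beyond a set lower limit; inconclusive = change between -60% and -40%, or beyond the set limit; inactive = change above -40%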
A number is an active result; [ ] = another dose, or the depositor's remark. Unless noted, calls follow the shape of the dose curve; as a rule, active = well fitted curve in the direction sought with a large enough effect; inconclusive = small, poorly fitted or top-dose-only effect, or another doubt; inactive = no such curve, though single readings can be large; an effect the other way counts as inactive or inconclusive.

`CCCc1cc(C(=O)N2CCCC(Cc3cccc(Cl)c3)(C(=O)OCC)C2)n(C)n1` (stereo not drawn) gave GALK inhibitor inactive, PKM2 act inactive, miR-21 act inactive, RXFP1 ag inactive and RXFP1 antagonist -64.
COc1ccccc1OCC(=O)N(Cc1ccco1)Cc1ccccc1F was read as miR-21 act inactive, RXFP1 ag inactive and RXFP1 antagonist -62.
For O=[N+]([O-])c1ccccc1/C=C/C=N/n1c(-c2cc(-c3ccccc3)n[nH]2)n[nH]c1=S the results were GALK inhibitor inactive, PKM2 act inactive, miR-21 act inactive, RXFP1 ag inactive and RXFP1 antagonist -69.
CC(C)CCCC(C)NCCC(C)C (stereo not drawn) was read as RXFP1 antagonist inactive.
`COc1ccc2c(c1)O[C@H](c1ccc3c(c1)OCO3)[C@@H](OC(=O)Nc1ccc(C)c(Br)c1)C2=O` gave KinaseGlo FLuc inactive.
O=c1cc(CSc2nnnn2-c2ccccc2)nc2sccn12 was read as GALK inhibitor inactive, PKM2 act inconclusive, miR-21 act inactive, RXFP1 ag inactive, KinaseGlo FLuc inactive and RXFP1 antagonist inactive.
Screening CNc1ncncc1-c1ccc(C(=O)N(C)C)cc1 returned KinaseGlo FLuc inactive.
`CC(=O)NC(c1ccc2ccccc2c1)c1ccc2cccnc2c1O` (stereo not drawn) gave GALK inhibitor inactive, PKM2 act inactive, miR-21 act inactive, RXFP1 ag inactive and RXFP1 antagonist -70.
For Nc1nc(-c2ccco2)c(-c2ccco2)s1 the results were GALK inhibitor inactive, PKM2 act 22µM, miR-21 act inactive, RXFP1 ag inactive, KinaseGlo FLuc inactive and RXFP1 antagonist inactive.
Screening O=C(NCCN1CCCCC1)c1ccc(Cc2nc3ccccc3[nH]2)cc1 returned KinaseGlo FLuc inactive.
`CC(C)N1CCSC1=S` gave RXFP1 antagonist inactive.
`COc1ccc(CN(C)C(C)C(=O)Nc2ccc(S(=O)(=O)N3CCCC3)cc2)c(OC)c1OC` (stereo not drawn) gave GALK inhibitor inactive, PKM2 act inactive, miR-21 act inactive, RXFP1 ag inactive and KinaseGlo FLuc inactive.
Screening CCOC(=O)c1sc2nc(C)[nH]c(=S)c2c1C returned GALK inhibitor inactive, PKM2 act inactive, miR-21 act inactive, RXFP1 ag 28.2µM, KinaseGlo FLuc inactive and RXFP1 antagonist inactive.
For CC(Sc1nc(N)c2c3c(sc2n1)CSC(C)(C)C3)C(=O)Nc1ccccc1 (stereo not drawn) the results were GALK inhibitor inactive, PKM2 act 7.1µM, miR-21 act inactive, RXFP1 ag inactive, KinaseGlo FLuc inactive and RXFP1 antagonist inactive.
For Cc1c(C)c2c(c(C)c1OC(=O)c1cccnc1)CC[C@@](C)(CCC[C@H](C)CCC[C@H](C)CCCC(C)C)O2 the results were RXFP1 antagonist inactive.
`CCN(CC)S(=O)(=O)c1ccc2c(c1)c(=O)c(C(=O)NCc1ccc(Cl)cc1)cn2C` gave miR-21 act inactive and RXFP1 ag inactive.
For COC(=O)c1ccc([C@H]2Nc3ccc(S(=O)(=O)Nc4cccc(C)c4)cc3[C@H]3C=CC[C@H]32)cc1 the results were miR-21 act inactive, RXFP1 ag inactive and RXFP1 antagonist -70.
For CCCN(C(=O)CCc1nc(-c2ccccc2F)no1)c1ccc(CC)cc1 the results were miR-21 act inactive, RXFP1 ag inactive and RXFP1 antagonist inactive.
COc1ccc(CN2CCN(c3ccc(F)cc3)CC2)c(OC)c1OC was read as GALK inhibitor inactive, PKM2 act inactive, miR-21 act inactive, RXFP1 ag inactive and KinaseGlo FLuc inactive.
CC1(C(=O)N/N=C/c2c(F)c(F)c(F)c(F)c2F)CC1(Cl)Cl (stereo not drawn) was read as RXFP1 antagonist -68.
Screening Cc1ccc(S(=O)(=O)N2CCN(C(=O)CSc3nncs3)CC2)cc1 returned GALK inhibitor inactive, PKM2 act 18µM, miR-21 act inactive, RXFP1 ag inactive and RXFP1 antagonist inactive.
O=[N+]([O-])c1cccnc1N/N=C/c1ccccc1O was read as GALK inhibitor inactive, PKM2 act inactive, miR-21 act inactive, RXFP1 ag inactive, KinaseGlo FLuc 2µM and RXFP1 antagonist inactive.
Screening Nc1nc(N)c(-c2cccc(C(F)(F)F)c2)c(Cc2cccc(C(F)(F)F)c2)n1 returned KinaseGlo FLuc inactive[7.66 µM] and RXFP1 antagonist -92.5.
For CC(C)C(C(=O)Nc1nccs1)c1ccc(Cl)cc1 (stereo not drawn) the results were GALK inhibitor inactive, PKM2 act inactive, miR-21 act inactive, RXFP1 ag inactive, KinaseGlo FLuc inactive and RXFP1 antagonist -83.
C=C(CCC(=O)c1ccccc1)C(=O)c1ccccc1 was read as GALK inhibitor inactive, PKM2 act inactive, miR-21 act inconclusive, RXFP1 ag inactive, KinaseGlo FLuc inactive and RXFP1 antagonist -66.8.
`CCS(=O)(=O)N1CCN(S(=O)(=O)c2ccccc2[N+](=O)[O-])CC1` gave GALK inhibitor inactive, PKM2 act inconclusive, miR-21 act inactive, RXFP1 ag inactive, KinaseGlo FLuc inactive and RXFP1 antagonist inactive.
O=C(CN1C(=O)/C(=C/c2ccc(F)cc2)SC1=S)NC1C=CS(=O)(=O)C1 (stereo not drawn) was read as GALK inhibitor inactive, miR-21 act inactive, RXFP1 ag inactive and RXFP1 antagonist inactive.
O=C(O)c1cc(/C=C/c2ccc(N3CCOCC3)cc2)nc2ccccc12 was read as GALK inhibitor inactive, PKM2 act inactive, miR-21 act inactive, RXFP1 ag inactive, KinaseGlo FLuc 11.2µM and RXFP1 antagonist inactive.
For CC(=O)NC(c1ccc(Cl)cc1Cl)c1ccc2cccnc2c1O (stereo not drawn) the results were GALK inhibitor inactive, PKM2 act inactive, miR-21 act inactive and RXFP1 ag inactive.
For CC#CCN1c2ccccc2[C@]23C[C@@H](C(=O)OC)N(S(=O)(=O)c4ccc([N+](=O)[O-])cc4)C2=NC(C(=O)OC)=C(C(=O)OC)[C@H]13 the results were PKM2 act inactive[11.5 µM] and KinaseGlo FLuc inactive[7.66 µM].
Screening O=c1cc(CSc2nnnn2-c2ccccc2)nc2scc(-c3ccccc3)n12 returned GALK inhibitor inactive, PKM2 act 25µM, miR-21 act inactive, RXFP1 ag inactive, KinaseGlo FLuc inactive and RXFP1 antagonist inactive.
Screening COCCN(C(=O)Cc1cccs1)C(C(=O)NCc1ccc(OC)cc1)c1ccc(C)cc1 (stereo not drawn) returned GALK inhibitor inactive, PKM2 act inactive, miR-21 act inactive, RXFP1 ag inactive, KinaseGlo FLuc inactive and RXFP1 antagonist inactive.

Screening data as filed in PubChem.
